{
  "source": "the supplement of paper PMC9801561",
  "key": {"[1]": {"tested_on": "Escherichia coli Nissle 1917", "assay": "area under OmniLog respiration curve over 48 h (OmniLog units x h); higher = more growth / nutrient utilisation; extreme values may be limits of the assay", "settings": "incubation: 48 h, 37 °C"}, "[2]": {"tested_on": "Escherichia coli Nissle 1917", "assay": "DuctApe activity index of respiration/growth curve (0 no growth to 9 maximum) (index 0-9); higher = more growth / nutrient utilisation, active = 3 or more; extreme values may be limits of the assay", "settings": "incubation: 48 h, 37 °C"}, "[3]": {"settings": "nutrient role: sole sulfur source (pyruvate carbon)"}, "[4]": {"settings": "nutrient role: C-Source, carbohydrate"}, "[5]": {"settings": "nutrient role: C-Source, carboxylic acid"}, "[6]": {"settings": "nutrient role: sole phosphorus source (pyruvate carbon)"}, "[7]": {"settings": "nutrient role: sole nitrogen source (pyruvate carbon)"}},
  "note": "± gives the standard deviation of the averaged measurements.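 For DuctApe activity index of respiration/growth curve (0 no growth to 9 maximum) in this document: biolog PM4 phosphorus and sulfur plates, tetrazolium violet dye reduction read in the OmniLog every 15 min, kinetic curves scored by DuctApe, each plate run in triplicate.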",
  "data": [
    {"smiles": "O=S(O)(O)=S", "note": "[Thiosulfate]", "values": [
      {"measurement": "area under OmniLog respiration curve", "setting": "[1]; [3]", "result": "6770 ± 170"},
      {"measurement": "DuctApe activity index", "setting": "[2]; [3]", "result": "7 (active)"}
    ]},
    {"smiles": "O=P(O)(O)OC[C@H]1OC(O)(CO)[C@@H](O)[C@@H]1O", "note": "(stereo partly drawn) [D-Fructose-6-Phosphate]", "values": [
      {"measurement": "area under OmniLog respiration curve", "setting": "[1]; [4]", "result": "9900 ± 640"},
      {"measurement": "DuctApe activity index", "setting": "[2]; [4]", "result": "9 (active)"}
    ]},
    {"smiles": "N[C@@H](C(=O)O)[C@@H](O)[C@H](O)[C@H](O)CO", "note": "[D-Glucosaminic acid]", "values": [
      {"measurement": "area under OmniLog respiration curve", "setting": "[1]; [5]", "result": "1010 ± 670"},
      {"measurement": "DuctApe activity index", "setting": "[2]; [5]", "result": "2 (inactive)"}
    ]},
    {"smiles": "Nc1nc2c(ncn2[C@@H]2O[C@H](CO)[C@@H](O)[C@H]2OP(=O)(O)O)c(=O)[nH]1", "note": "[Guanosine 2`-Monophosphate]", "values": [
      {"measurement": "area under OmniLog respiration curve", "setting": "[1]; [6]", "result": "9820 ± 820"},
      {"measurement": "DuctApe activity index", "setting": "[2]; [6]", "result": "9 (active)"}
    ]},
    {"smiles": "NC(CCSCC(N)C(=O)O)C(=O)O", "note": "(stereo not drawn) [Cystathionine]", "values": [
      {"measurement": "area under OmniLog respiration curve", "setting": "[1]; [3]", "result": "4100 ± 130"},
      {"measurement": "DuctApe activity index", "setting": "[2]; [3]", "result": "6 (active)"}
    ]},
    {"smiles": "NO", "note": "[Hydroxylamine]", "values": [
      {"measurement": "area under OmniLog respiration curve", "setting": "[1]; [7]", "result": "5.62 ± 1.6"},
      {"measurement": "DuctApe activity index", "setting": "[2]; [7]", "result": "0 (inactive)"}
    ]},
    {"smiles": "O=C1O[C@H]([C@@H](O)CO)[C@@H](O)[C@@H]1O", "note": "[L-Galactonic acid-g-Lactone]", "values": [
      {"measurement": "area under OmniLog respiration curve", "setting": "[1]; [5]", "result": "10200 ± 640"},
      {"measurement": "DuctApe activity index", "setting": "[2]; [5]", "result": "9 (active)"}
    ]},
    {"smiles": "C[C@H](N)C(=O)N[C@@H](CCC(=O)O)C(=O)O", "values": [
      {"measurement": "area under OmniLog respiration curve", "setting": "[1]; [7]", "result": "8550 ± 1300"},
      {"measurement": "DuctApe activity index", "setting": "[2]; [7]", "result": "8.33 (active)"}
    ]},
    {"smiles": "N[C@@H](CS)C(=O)NCC(=O)O", "values": [
      {"measurement": "area under OmniLog respiration curve", "setting": "[1]; [3]", "result": "6960 ± 77"},
      {"measurement": "DuctApe activity index", "setting": "[2]; [3]", "result": "7 (active)"}
    ]},
    {"smiles": "OC[C@@H](O)[C@@H](O)[C@H](O)[C@@H](O)CO", "note": "[D-Sorbitol]", "values": [
      {"measurement": "area under OmniLog respiration curve", "setting": "[1]; [4]", "result": "8340 ± 910"},
      {"measurement": "DuctApe activity index", "setting": "[2]; [4]", "result": "8.33 (active)"}
    ]},
    {"smiles": "NC(=O)OP(=O)(O)O", "note": "[Carbamyl Phosphate]", "values": [
      {"measurement": "area under OmniLog respiration curve", "setting": "[1]; [6]", "result": "9480 ± 480"},
      {"measurement": "DuctApe activity index", "setting": "[2]; [6]", "result": "9 (active)"}
    ]},
    {"smiles": "O=S(=O)(O)O", "note": "[Sulfate]", "values": [
      {"measurement": "area under OmniLog respiration curve", "setting": "[1]; [3]", "result": "6810 ± 400"},
      {"measurement": "DuctApe activity index", "setting": "[2]; [3]", "result": "7.33 (active)"}
    ]},
    {"smiles": "O=C(O)C(CO)OP(=O)(O)O", "note": "[D-2-Phospho-Glyceric acid]", "values": [
      {"measurement": "area under OmniLog respiration curve", "setting": "[1]; [6]", "result": "9640 ± 700"},
      {"measurement": "DuctApe activity index", "setting": "[2]; [6]", "result": "9 (active)"}
    ]},
    {"smiles": "Nc1nc2c(ncn2[C@@H]2O[C@H](CO)[C@@H](O)[C@H]2O)c(=O)[nH]1", "note": "[Guanosine]", "values": [
      {"measurement": "area under OmniLog respiration curve", "setting": "[1]; [7]", "result": "442 ± 580"},
      {"measurement": "DuctApe activity index", "setting": "[2]; [7]", "result": "0.333 (inactive)"}
    ]}
  ]
}
